Counter-ions that a name gives are not always drawn.
These compounds were tested on Staphylococcus aureus MW2 delta-mecA (mecA-) (assay: normalized GFP fluorescence (growth of mecA- strain) (fraction of control range); higher = more growth of mecA- strain). Settings: compound concentration: 150 uM; cefoxitin: subinhibitory; fluorescent label: GFP.
Method in brief: (§1)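 Single-replicate 1536-well plates carried 150 μM compound (1.5% DMSO), onto which 5 µL/well of a 1:1 mix of pre-induced S. aureus MW2 cells was dispensed: gene-carrying cells tagged with DsRed and deletion cells tagged with GFP, in LB with a subinhibitory antibiotic dose set daily. Incubation ran 20 h at 37 °C, 90% humidity, unshaken, followed by DsRed (540/590) and GFP (485/520) reads. Per-plate scaling of each channel used single-strain control medians, and plates with high untreated ratios and rows with DsRed/GFP >10 were excluded.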

SMILES | normalized GFP fluorescence
C[C@@H]1C/C=C/C=C/C=C/C=C/[C@H](O[C@@H]2O[C@H](C)[C@@H](O)[C@H](N)[C@@H]2O)C[C@@H]2O[C@](O)(C[C@@H](O)C[C@H]3O[C@@H]3/C=C/C(=O)O1)C[C@H](O)[C@H]2C(=O)O | 0.448
CN(C(=O)C(Cl)Cl)c1ccc(OC(=O)c2ccco2)cc1 | 0.156
N[C@H](C(=O)O)[C@H](O)c1ccc(O)c(O)c1 [Droxidopa (L-DOPS)] | -0.00088
CCCNCC(O)COc1ccccc1C(=O)CCc1ccccc1 (stereo not drawn) | 0.19
Cc1nc2n(c(=O)c1CCN1CCC(c3noc4cc(F)ccc34)CC1)CCCC2 | 0.481
Cc1nc(-c2ccc(OCC(C)C)c(C#N)c2)sc1C(=O)O [Febuxostat (Uloric)] | 0.0973
CCCCN1CCCCC1C(=O)Nc1c(C)cccc1C (stereo not drawn) | 0.62
C[N+](C)(C)CCOP(=O)(O)OP(=O)([O-])OC[C@H]1O[C@@H](n2ccc(N)nc2=O)[C@H](O)[C@@H]1O | 0.342
CN(C)c1cc(NC(=O)CNC(C)(C)C)c(O)c2c1C[C@H]1C[C@H]3[C@H](N(C)C)C(O)=C(C(N)=O)C(=O)[C@@]3(O)C(O)=C1C2=O [Tigecycline] | 0.473
Clc1ccc2nsnc2c1NC1=NCCN1 [Tizanidine HCl] | 0.539
Cc1ccc(C)c(OCCCC(C)(C)C(=O)O)c1 | 0.121
CCC(=O)OCC(=O)[C@@]1(OC(=O)CC)[C@@H](C)C[C@H]2[C@@H]3CCC4=CC(=O)C=C[C@]4(C)[C@@]3(Cl)[C@@H](O)C[C@@]21C | 0.322
CCC1=C[C@@H]2CN(C1)Cc1c([nH]c3ccccc13)[C@@](C(=O)OC)(c1cc3c(cc1OC)N(C)[C@H]1[C@@](O)(C(=O)OC)[C@H](OC(C)=O)[C@]4(CC)C=CCN5CC[C@]31[C@@H]54)C2 [Vinorelbine (Navelbine)] | 0.108
Cc1cnc(C(=O)NCCc2ccc(S(=O)(=O)NC(=O)NC3CCCCC3)cc2)cn1 | 0.553
CCCCC(=O)O[C@]1(C(=O)CO)CC[C@H]2[C@@H]3CCC4=CC(=O)CC[C@]4(C)[C@H]3[C@@H](O)C[C@@]21C | 0.382
O=C(NCC(O)CO)c1c(I)c(C(=O)NCC(O)CO)c(I)c(N(CCO)C(=O)CO)c1I (stereo not drawn) | 0.368
CC(=O)CC(c1ccccc1)c1c(O)c2ccccc2oc1=O (stereo not drawn) | 0.718
CC(C)NCC(O)c1ccc(O)c(O)c1 (stereo not drawn) [Isoprenaline hydrochloride] | 0.458
CC(=O)NS(=O)(=O)c1ccc(N)cc1 | 0.792
COc1ccc2cccc(CCNC(C)=O)c2c1 [Agomelatine] | 0.243
CC(C)n1c(/C=C/C(O)CC(O)CC(=O)O)c(-c2ccc(F)cc2)c2ccccc21 (stereo not drawn) | 0.0168
NC(=O)Cc1cccc(C(=O)c2ccccc2)c1N [Nepafenac] | 0.747
O=C(O)CCC(=O)Nc1ccc(S(=O)(=O)Nc2nccs2)cc1 | 0.332
Cc1cccc(C)c1OCC(C)N (stereo not drawn) | 0.344
C1CCN2C[C@@H]3C[C@@H](CN4CCCC[C@@H]34)[C@H]2C1 | 0.334
COc1ccc(-c2ccc3cc(C(=O)O)ccc3c2)cc1C12CC3CC(CC(C3)C1)C2 | 0.582
Nc1cccc2c1CN(C1CCC(=O)NC1=O)C2=O (stereo not drawn) [Lenalidomide] | 0.34
Cc1c2oc3c(C)ccc(C(=O)N[C@@H]4C(=O)N[C@H](C(C)C)C(=O)N5CCC[C@H]5C(=O)N(C)CC(=O)N(C)[C@@H](C(C)C)C(=O)O[C@@H]4C)c3nc-2c(C(=O)N[C@@H]2C(=O)N[C@H](C(C)C)C(=O)N3CCC[C@H]3C(=O)N(C)CC(=O)N(C)[C@@H](C(C)C)C(=O)O[C@@H]2C)c(N)c1=O | -0.00268

What follows are compounds tested on Staphylococcus aureus MW2 (mecA+) (assay: normalized DsRed fluorescence (growth of mecA+ strain) (fraction of control range); higher = more growth of mecA+ strain). Settings: compound concentration: 150 uM; cefoxitin: subinhibitory; fluorescent label: DsRed.
Method in brief: as §1

SMILES | normalized DsRed fluorescence
Cc1cc(CC(=O)O)n(C)c1C(=O)c1ccc(Cl)cc1 | 0.63
CN[C@@H]1[C@H](O[C@H]2[C@H](O[C@H]3[C@H](O)[C@@H](O)[C@H](NC(=N)N)[C@@H](O)[C@@H]3NC(=N)N)O[C@@H](C)[C@]2(O)CO)O[C@@H](CO)[C@H](O)[C@H]1O | 0.832
CCC(=O)O[C@@H](O[P@](=O)(CCCCc1ccccc1)CC(=O)N1C[C@H](C2CCCCC2)C[C@H]1C(=O)O)C(C)C [Fosinopril sodium (Monopril)] | 0.378
Cc1cc2c(cc1CC(=O)c1sccc1S(=O)(=O)Nc1onc(C)c1Cl)OCO2 | 0.293
COc1ccc2cc([C@H](C)C(=O)O)ccc2c1 [Naproxen (Aleve)] | 0.825
CN1CCCCC1CCN1c2ccccc2Sc2ccc([S+](C)[O-])cc21 (stereo not drawn) | 1.16
CC1(C)O[C@@H]2C[C@H]3[C@@H]4CCC5=CC(=O)CC[C@]5(C)[C@@]4(F)[C@@H](O)C[C@]3(C)[C@]2(C(=O)CCl)O1 | 0.844
COc1ccccc1N1CCN(CCCNc2cc(=O)n(C)c(=O)n2C)CC1 [Urapidil hydrochloride] | 0.557
Cc1ccc(C(=O)c2ccc(CC(=O)O)n2C)cc1 | 0.279
COC(=O)Nc1nc2cc(Sc3ccccc3)ccc2[nH]1 | 0.601
Cc1c(O)c(=O)ccn1C [Deferiprone] | 0.96
C[C@@H]1O[C@@H](OC[C@H]2O[C@@H](Oc3c(-c4ccc(O)c(O)c4)oc4cc(O)cc(O)c4c3=O)[C@H](O)[C@@H](O)[C@@H]2O)[C@H](O)[C@H](O)[C@H]1O [Rutin (Rutoside)] | 0.725
C[C@@H]1C/C=C/C=C/C=C/C=C/[C@H](O[C@@H]2O[C@H](C)[C@@H](O)[C@H](N)[C@@H]2O)C[C@@H]2O[C@](O)(C[C@@H](O)C[C@H]3O[C@@H]3/C=C/C(=O)O1)C[C@H](O)[C@H]2C(=O)O | 0.753
CN(C(=O)C(Cl)Cl)c1ccc(OC(=O)c2ccco2)cc1 | 0.938
N[C@H](C(=O)O)[C@H](O)c1ccc(O)c(O)c1 [Droxidopa (L-DOPS)] | 1.79
CCCNCC(O)COc1ccccc1C(=O)CCc1ccccc1 (stereo not drawn) | 1.05
Cc1nc2n(c(=O)c1CCN1CCC(c3noc4cc(F)ccc34)CC1)CCCC2 | 0.492
Cc1nc(-c2ccc(OCC(C)C)c(C#N)c2)sc1C(=O)O [Febuxostat (Uloric)] | 0.396
CCCCN1CCCCC1C(=O)Nc1c(C)cccc1C (stereo not drawn) | 0.887
C[N+](C)(C)CCOP(=O)(O)OP(=O)([O-])OC[C@H]1O[C@@H](n2ccc(N)nc2=O)[C@H](O)[C@@H]1O | 0.78

SMILES | normalized DsRed fluorescence
CN(C)c1cc(NC(=O)CNC(C)(C)C)c(O)c2c1C[C@H]1C[C@H]3[C@H](N(C)C)C(O)=C(C(N)=O)C(=O)[C@@]3(O)C(O)=C1C2=O [Tigecycline] | 0.779
Clc1ccc2nsnc2c1NC1=NCCN1 [Tizanidine HCl] | 0.515
Cc1ccc(C)c(OCCCC(C)(C)C(=O)O)c1 | 1.54
CCC(=O)OCC(=O)[C@@]1(OC(=O)CC)[C@@H](C)C[C@H]2[C@@H]3CCC4=CC(=O)C=C[C@]4(C)[C@@]3(Cl)[C@@H](O)C[C@@]21C | 0.958
CCC1=C[C@@H]2CN(C1)Cc1c([nH]c3ccccc13)[C@@](C(=O)OC)(c1cc3c(cc1OC)N(C)[C@H]1[C@@](O)(C(=O)OC)[C@H](OC(C)=O)[C@]4(CC)C=CCN5CC[C@]31[C@@H]54)C2 [Vinorelbine (Navelbine)] | 0.921
Cc1cnc(C(=O)NCCc2ccc(S(=O)(=O)NC(=O)NC3CCCCC3)cc2)cn1 | 0.734
CCCCC(=O)O[C@]1(C(=O)CO)CC[C@H]2[C@@H]3CCC4=CC(=O)CC[C@]4(C)[C@H]3[C@@H](O)C[C@@]21C | 0.447
O=C(NCC(O)CO)c1c(I)c(C(=O)NCC(O)CO)c(I)c(N(CCO)C(=O)CO)c1I (stereo not drawn) | 1.04
CC(=O)CC(c1ccccc1)c1c(O)c2ccccc2oc1=O (stereo not drawn) | 0.285
CC(C)NCC(O)c1ccc(O)c(O)c1 (stereo not drawn) [Isoprenaline hydrochloride] | 0.758
CC(=O)NS(=O)(=O)c1ccc(N)cc1 | 0.694
COc1ccc2cccc(CCNC(C)=O)c2c1 [Agomelatine] | 0.62
CC(C)n1c(/C=C/C(O)CC(O)CC(=O)O)c(-c2ccc(F)cc2)c2ccccc21 (stereo not drawn) | 0.369
NC(=O)Cc1cccc(C(=O)c2ccccc2)c1N [Nepafenac] | 0.818
O=C(O)CCC(=O)Nc1ccc(S(=O)(=O)Nc2nccs2)cc1 | 1.01
Cc1cccc(C)c1OCC(C)N (stereo not drawn) | 1.02
C1CCN2C[C@@H]3C[C@@H](CN4CCCC[C@@H]34)[C@H]2C1 | 0.556
COc1ccc(-c2ccc3cc(C(=O)O)ccc3c2)cc1C12CC3CC(CC(C3)C1)C2 | 0.97
Nc1cccc2c1CN(C1CCC(=O)NC1=O)C2=O (stereo not drawn) [Lenalidomide] | 0.974
Cc1c2oc3c(C)ccc(C(=O)N[C@@H]4C(=O)N[C@H](C(C)C)C(=O)N5CCC[C@H]5C(=O)N(C)CC(=O)N(C)[C@@H](C(C)C)C(=O)O[C@@H]4C)c3nc-2c(C(=O)N[C@@H]2C(=O)N[C@H](C(C)C)C(=O)N3CCC[C@H]3C(=O)N(C)CC(=O)N(C)[C@@H](C(C)C)C(=O)O[C@@H]2C)c(N)c1=O | 0.0533

— the supplement of paper PMC7695840
